SMILES strings stand for the structures. About 3,300 (8.5%) of roughly 39,000 compounds were called active. Only a selection was taken, and actives are over-represented in it overall.

In this test the test system is HepG2. The test can be described thus: cytotoxicity call (relative viability < 0.9). The conditions noted are these: 10 µM.
Take `O=C(CN1CCOCC1)NCC[C@H]1CC[C@@H](NC(=O)c2ccc3c(c2)OCO3)[C@@H](CO)O1`: the cytotoxicity call is “inactive”.
Next, `C[C@H]1CN([C@@H](C)CO)C(=O)Cc2cc(NC(=O)CCC(F)(F)F)ccc2O[C@@H]1CN(C)Cc1ccc(C(F)(F)F)cc1`: “inactive”.
Then `CO[C@H]1CN(C)C(=O)c2ccc(NS(C)(=O)=O)cc2OC[C@@H](C)N(C(=O)C2CCOCC2)C[C@@H]1C`, with “inactive”.
Then `Cc1ccc(S(=O)(=O)Nc2ccc3c(c2)C(=O)N([C@@H](C)CO)C[C@@H](C)[C@@H](CN(C)C(=O)Nc2ccc(C(F)(F)F)cc2)OCCCC[C@H](C)O3)cc1`, with “inactive”; and `CO[C@H]1CN(C)C(=O)c2cc(NS(C)(=O)=O)ccc2OC[C@H](C)N(C(=O)C2CCOCC2)C[C@@H]1C`, with “inactive”; and `C[C@H](CO)N1C[C@H](C)[C@@H](CN(C)S(=O)(=O)c2cccs2)Oc2c(NC(=O)C3CCOCC3)cccc2C1=O`, with “inactive”.
Consider `C[C@@H]1CN([C@@H](C)CO)C(=O)c2cc(NS(=O)(=O)c3ccc(Cl)cc3)ccc2O[C@@H]1CN(C)Cc1ccc(C(F)(F)F)cc1`, for which the cytotoxicity call is “active”.
Next, `N[C@@H](Cn1ccc(=O)n(Cc2ccccc2C(=O)O)c1=O)C(=O)O`: “inactive”.
In the case of `C[C@@H]1CN([C@H](C)CO)C(=O)c2c(c3ccccc3n2C)-c2ccccc2CO[C@H]1CN(C)Cc1ccccc1C(F)(F)F`, the cytotoxicity call was “active”.
Take `COc1ccc(NC(=O)Nc2ccc3c(c2)CC(=O)N([C@@H](C)CO)C[C@@H](C)[C@@H](CN(C)C(=O)Nc2ccc(C(F)(F)F)cc2)O3)cc1`: the cytotoxicity call was “inactive”.
Consider `C[C@H](CO)N1C[C@H](C)[C@@H](CN(C)Cc2ccc(C(=O)O)cc2)Oc2ccc(NS(=O)(=O)c3cn(C)cn3)cc2CC1=O`, for which the cytotoxicity call is “inactive”.
Next, `N#CCNC(=O)Cc1ccccc1`: “inactive”; `C[C@@H]1CN([C@H](C)CO)C(=O)c2cc(NC(=O)CCCN(C)C)ccc2O[C@@H](C)CCCCO[C@@H]1CN(C)S(C)(=O)=O`: “inactive”; `COc1ccccc1C#Cc1cnc2c(c1)C(=O)N([C@@H](C)CO)C[C@@H](C)[C@@H](CN(C)S(=O)(=O)c1cn(C)cn1)O2`: “inactive”.
Then `C[C@@H]1CCCCO[C@H](CN(C)Cc2ccc(Cl)c(Cl)c2)[C@H](C)CN([C@@H](C)CO)C(=O)c2cc(NC(=O)Nc3ccccc3)ccc2O1`, with “active”.
Then `C[C@H](CO)N1C[C@H](C)[C@@H](CN(C)Cc2ccncc2)Oc2cc(C#CCN(C)C)ccc2S1(=O)=O`, with “inactive”; and `C[C@H](CO)N1C[C@H](C)[C@@H](CN(C)Cc2ccc(Oc3ccccc3)cc2)Oc2ccc(NC(=O)Nc3cccc4ccccc34)cc2CC1=O`, with “active”.
Turning to `COc1cc(C=CC(=O)O)ccc1O`, the cytotoxicity call was “inactive”.
Turning to `O=C1N(Cc2ccccc2)Cc2ccccc2C[C@@]12N=C(c1ccc(OCCCO)cc1)O[C@H]2c1ccccc1`, the cytotoxicity call is “active”.
Then `Cc1noc(C)c1S(=O)(=O)N(C)C[C@H]1Oc2ccc(NC(=O)C3CCCCC3)cc2CC(=O)N([C@H](C)CO)C[C@H]1C`, with “inactive”; and `C[C@H](CO)N1C[C@H](C)[C@H](CN(C)S(=O)(=O)c2ccc(F)cc2)Oc2ncc(C#Cc3ccc(F)cc3)cc2C1=O`, with “active”.
Then `C[C@@H]1CCCCO[C@H](CN(C)C(=O)NC2CCCCC2)[C@@H](C)CN([C@@H](C)CO)C(=O)c2cc(NC(=O)c3ccncc3)ccc2O1`, with “inactive”; and `C[C@@H]1CCCCO[C@@H](CN(C)S(C)(=O)=O)[C@H](C)CN([C@@H](C)CO)C(=O)c2cc(NC(=O)Nc3ccc(C(F)(F)F)cc3)ccc2O1`, with “inactive”.
Then `C[C@H](CO)N1C[C@H](C)[C@H](CN(C)C(=O)Nc2ccc(F)cc2)Oc2ccc(NC(=O)CCN3CCOCC3)cc2CC1=O`, with “inactive”; and `Cc1noc(C)c1S(=O)(=O)Nc1ccc2c(c1)C(=O)N([C@@H](C)CO)C[C@H](C)[C@H](CN(C)S(=O)(=O)c1ccccc1)O2`, with “inactive”; and `C[C@@H]1CN([C@H](C)CO)C(=O)c2cc(C#Cc3ccncc3)cnc2O[C@@H]1CN(C)C(=O)c1ccccc1F`, with “inactive”.
With `O=C(C[C@H]1C[C@H]2c3cc(NS(=O)(=O)c4ccc(F)cc4)ccc3O[C@H]2[C@H](CO)O1)NC1CCCCC1`, the cytotoxicity call is “inactive”.
Then `NCC1OC(OC2C(N)CC(N)C(OC3OC(CO)C(O)C(N)C3O)C2O)C(N)CC1O` (configuration not stated), with “inactive”; and `COc1ccc(NC(=O)Nc2ccc3c(c2)C(=O)N([C@@H](C)CO)C[C@@H](C)[C@@H](CN(C)S(=O)(=O)c2ccc(C)cc2)OCCCC[C@@H](C)O3)cc1`, with “inactive”; and `C[C@@H]1CN([C@@H](C)CO)C(=O)Cc2cc(NC(=O)CCN3CCOCC3)ccc2O[C@@H]1CN(C)CC1CC1`, with “inactive”.
Next, `CCCNC(=O)N1C[C@H](C)[C@H](OC)CN(C)C(=O)c2ccc(NS(=O)(=O)CC(F)(F)F)cc2OC[C@@H]1C`: “inactive”; `CCCNC(=O)Nc1ccc2c(c1)OC[C@@H](C)N(Cc1ccc(-c3ccccn3)cc1)C[C@@H](C)[C@H](OC)CN(C)C2=O`: “inactive”.
`COc1ccc(S(=O)(=O)N(C)C[C@@H]2Oc3c(NC(=O)Nc4cccc5ccccc45)cccc3C(=O)N([C@@H](C)CO)C[C@@H]2C)cc1`: the cytotoxicity call is “inactive”.
Next, `C[C@@H]1CCCCO[C@@H](CN(C)Cc2ccc3c(c2)OCO3)[C@@H](C)CN([C@@H](C)CO)C(=O)c2cc(NC(=O)Nc3ccc(F)cc3)ccc2O1`: “inactive”; `C=CCN1C(=O)[C@]2(O[C@H](CCO)[C@@H]([Si](C)(C)c3ccc(OC)cc3)[C@@H]2C)c2cc(NC(=O)[C@H](C)O)ccc21`: “inactive”.
Consider `Cn1cc(-c2cc3c(N4CCN(c5ncc([C@@](C)(N)c6ccc(F)cc6)cn5)CC4)ncnn3c2)cn1`, for which the cytotoxicity call was “active”.
As to `C[C@@H]1CCCCO[C@H](CN(C)Cc2ccc3c(c2)OCO3)[C@@H](C)CN([C@H](C)CO)C(=O)c2cc(NC(=O)NC3CCCCC3)ccc2O1`, the cytotoxicity call was “inactive”.
Next, `COc1ccc2c3c([nH]c2c1)[C@@H](CO)N(C[C@]13CN(C1)S(=O)(=O)c1cn(cn1)C)C(=O)Nc1ccc(cc1)F`: “inactive”; `N[C@H](c1ccc2c(c1)OCCO2)c1ccco1`: “inactive”.
Next, `C[C@@H]1CN([C@H](C)CO)C(=O)c2cc(NS(=O)(=O)c3ccc(F)cc3)ccc2O[C@@H]1CN(C)S(=O)(=O)c1ccc(F)cc1`: “inactive”; `C[C@@H]1CN([C@H](C)CO)C(=O)c2cc(NC(=O)Nc3cccc4ccccc34)ccc2O[C@H]1CN(C)CC1CCCCC1`: “active”.
Next, `CO[C@H]1CN(C)C(=O)c2ccc(NC(=O)NC(C)C)cc2OC[C@@H](C)N(Cc2ccc(-c3ccccn3)cc2)C[C@H]1C`: “inactive”.
With `COc1ccc(S(=O)(=O)N(C)C[C@@H]2Oc3c(NC(=O)Nc4cccc5ccccc45)cccc3C(=O)N([C@H](C)CO)C[C@@H]2C)cc1`, the cytotoxicity call is “inactive”.
Next, `Cc1ccc(S(=O)(=O)N(C)C[C@@H]2Oc3ncc(C#Cc4ccccc4)cc3C(=O)N([C@H](C)CO)C[C@@H]2C)cc1`: “inactive”.
Next, `C[C@@H]1CCCCO[C@H](CN(C)Cc2ccc(Cl)c(Cl)c2)[C@@H](C)CN([C@@H](C)CO)C(=O)c2cc(NC(=O)Nc3ccccc3)ccc2O1`: “inactive”; `C[C@H](CO)N1C[C@H](C)[C@H](CN(C)C(=O)C2CCCCC2)OCCCC[C@H](C)Oc2ccc(NC(=O)Nc3ccc(C(F)(F)F)cc3)cc2C1=O`: “inactive”.
Next, `C[C@@H]1CN([C@H](C)CO)C(=O)Cc2cc(NC(=O)C3CCCCC3)ccc2O[C@@H]1CN(C)Cc1ccc(Cl)c(Cl)c1`: “inactive”.
Consider `COc1ccc(-c2nc(N3CCOCC3)c3sc(CN(C)c4ncc(C(=O)NO)cn4)cc3n2)cn1`, for which the cytotoxicity call was “active”.
Then `NCc1cc(-c2ccccc2Cl)on1`, with “inactive”; and `C[C@H]1CN([C@@H](C)CO)C(=O)Cc2cc(NC(=O)Nc3cccc4ccccc34)ccc2O[C@H]1CN(C)S(=O)(=O)c1ccc(F)cc1`, with “inactive”; and `C[C@H](CO)N1C[C@H](C)[C@H](CN(C)Cc2ccc(-c3ccccc3)cc2)Oc2ccc(NC(=O)Cn3cnnn3)cc2C1=O`, with “inactive”.
Then `C[C@H](CO)N1C[C@H](C)[C@@H](CN(C)Cc2ccc(C(F)(F)F)cc2)Oc2ccc(NC(=O)Nc3cccc4ccccc34)cc2C1=O`, with “inactive”; and `CNC(=O)[C@@]12CCC3(CCN(C(=O)COC)CC3)[C@H]1CN(S(C)(=O)=O)C2`, with “inactive”; and `C[C@@H]1CCCCO[C@@H](CN(C)C(=O)Nc2ccc3c(c2)OCO3)[C@@H](C)CN([C@@H](C)CO)C(=O)c2cc(NC(=O)Nc3ccc4c(c3)OCO4)ccc2O1`, with “inactive”.
Next, `O=C(O)C=CC(=O)O.OCCOCCN1CCN(C2=Nc3ccccc3Sc3ccccc32)CC1`: “inactive”.
Consider `C[C@H](CO)N1C[C@H](C)[C@H](CN(C)Cc2ccc(C(F)(F)F)cc2)Oc2ccc(NC(=O)Nc3cccc4ccccc34)cc2CC1=O`, for which the cytotoxicity call is “inactive”.
Then `COc1ccc(NC(=O)Nc2ccc3c(c2)C(=O)N([C@@H](C)CO)C[C@H](C)[C@@H](CN(C)Cc2ccncc2)OCCCC[C@@H](C)O3)cc1`, with “active”; and `C[C@@H]1CCCCO[C@H](CN(C)S(C)(=O)=O)[C@@H](C)CN([C@H](C)CO)C(=O)c2cc(NS(=O)(=O)c3ccccc3)ccc2O1`, with “inactive”.
Then `COc1ccc(NC(=O)Nc2ccc3c(c2)[C@H]2C[C@H](CC(=O)N4CCN(C)CC4)O[C@H](CO)[C@H]2O3)cc1`, with “inactive”; and `C[C@H](CO)N1C[C@H](C)[C@H](CN(C)S(C)(=O)=O)Oc2ccc(NS(C)(=O)=O)cc2CC1=O`, with “inactive”; and `Cc1ccc(S(=O)(=O)Nc2ccc3c(c2)C(=O)N([C@H](C)CO)C[C@@H](C)[C@H](CN(C)C(=O)c2ccccc2)OCCCC[C@@H](C)O3)cc1`, with “inactive”.
Next, `O=C(NC[C@@H](O)CO)c1c(I)c(C(=O)NC[C@@H](O)CO)c(I)c(N(CCO)C(=O)CO)c1I`: “inactive”; `C[C@@H]1CCCCO[C@@H](CN(C)Cc2ccc(Cl)c(Cl)c2)[C@H](C)CN([C@H](C)CO)C(=O)c2cc(NC(=O)Nc3ccc4c(c3)OCO4)ccc2O1`: “inactive”; `Cc1ccc(S(=O)(=O)N(C)C[C@H]2OCCCC[C@H](C)Oc3ccc(NC(=O)C4CCCCC4)cc3C(=O)N([C@@H](C)CO)C[C@@H]2C)cc1`: “active”.
For the compound `C[C@@H]1CCCCO[C@H](CN(C)Cc2ccc3c(c2)OCO3)[C@H](C)CN([C@@H](C)CO)C(=O)c2cc(NC(=O)Nc3ccc(F)cc3)ccc2O1`, the cytotoxicity call was “active”.
As to `O=C1CSCCN1`, the cytotoxicity call was “inactive”.
Regarding `NC1CCCCC1N.O=C1[O][Pt][O]C1=O` (configuration not stated), the cytotoxicity call was “active”.
Regarding `COc1cc2c(cc1O)CCN[C@]21CS[C@@H]2c3c(OC(C)=O)c(C)c4c(c3[C@H](COC1=O)N1[C@@H]2[C@H]2c3c(cc(C)c(OC)c3O)C[C@@H]([C@@H]1O)N2C)OCO4`, the cytotoxicity call is “active”.
`COCCNC(=O)C[C@@H]1CC[C@H]2[C@@H](COC[C@H](O)CN2C(=O)Nc2ccc3c(c2)OCO3)O1`: the cytotoxicity call is “inactive”.
Then `C[C@H](CO)N1C[C@H](C)[C@@H](CN(C)Cc2ccc(-c3ccccc3)cc2)Oc2ccc(NC(=O)c3ccncc3)cc2C1=O`, with “inactive”; and `C[C@H](CO)N1C[C@H](C)[C@H](CN(C)Cc2ccc(-c3ccccc3)cc2)Oc2c(NC(=O)c3ccc(-c4nccs4)cc3)cccc2C1=O`, with “inactive”; and `C[C@H](CO)N1C[C@H](C)[C@@H](CN(C)S(=O)(=O)c2cccc(F)c2)Oc2ncc(C#CC3CCCC3)cc2C1=O`, with “inactive”.

The values are drawn from the antibiotic and cytotoxicity screens of Wong et al. (2023).
